Laboratory results: PubChem BioAssay (NCI)
Compounds without any hit were thinned out: in the full panel of roughly 79,000, 15% have a hit. Active and inactive are the calls of the source. Rule as the data show it: active = growth inhibition above about 70%; inactive = the rest. Where a SMILES comes first, the peptide text is derived from it.

assay: NCI Yeast Anticancer Drug Screen. Data for the sgs1 mgt1 strain (AID 161);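 also: 0% = growth of cultures given vehicle only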; conditions: S. cerevisiae sgs1 mgt1 strain, at 50.0 µM, hits give high values
Method in brief: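 Mutant yeast exposed to compound; growth scored against vehicle-only wells.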

| Structure (SMILES) | growth inhibition |
| --- | --- |
| CCOC(=O)CN=NNc1ccc([N+](=O)[O-])cc1 | -3.5% (inactive) |
| CC(C)(C)CC(C)(C)c1cc2c(O)c(c1)Cc1cc(C(C)(C)CC(C)(C)C)cc(c1O)Cc1cc(C(C)(C)CC(C)(C)C)cc(c1O)Cc1cc(C(C)(C)CC(C)(C)C)cc(c1O)Cc1cc(C(C)(C)CC(C)(C)C)cc(c1O)C2 | 8.75% (inactive) |
| COC(=O)c1c[nH]c(C=O)c1C | -6.95% (inactive) |
| COc1cc(C)c(N)cc1N | 11.3% (inactive) |
| O=C(NCC(=O)N1CCCC1C(=O)OC(=O)C1CCCN1C(=O)CNC(=O)OCc1ccccc1)OCc1ccccc1 (stereo not given) | 4.35% (inactive) |
| CC(=O)c1cccc(NC(=O)OC2CCCC(C)C2)c1 (stereo not given) | 59.6% (inactive) |
| Cc1cc(=O)[nH]c(NN2C(Cl)C(=O)C2c2cccc(Cl)c2)n1 (stereo not given) | -9.4% (inactive) |
| CN(C)/C=C(/N=C(C#N)C#N)C1OCCO1 | -2.55% (inactive) |
| O=C(Nc1cccc2c1[nH]c1c(-c3ccccc3)nccc12)c1ccccc1[N+](=O)[O-] | 49.2% (inactive) |
| CC[n+]1c(-c2ccccc2)c2cc(NCCCN)ccc2c2ccc(N)cc21 | 8.8% (inactive) |
| COc1ccc(CC[N+]2=Cc3cc(OC)c(OC)cc3CC2)cc1OC | 12.6% (inactive) |
| CC(C)CC(NC(=O)C(NC(=O)C(N)C(C)O)C(C)C)C(=O)O (stereo not drawn) (H-Thr-Val-Leu-OH; configuration not given here) | 3.5% (inactive) |
| CN1CCOC(=O)C(C#N)=C1c1ccccc1 | -9.15% (inactive) |
| CCN(CC)CCn1c2ccccc2c(=O)c2c(O)ccc(O)c21 | 3.35% (inactive) |
| NC(Cc1ccccc1)C(=O)Nc1ccccc1 (stereo not given) | -7.3% (inactive) |
| C[N+](C)(C)C1=CC=CC=C1.Br[Br-]Br | 0.15% (inactive) |
| O=c1c2cc([N+](=O)[O-])ccc2[nH]n1Cc1ccccn1 | -19.6% (inactive) |
| Clc1cc(Cl)cc(Nc2nc3ccccc3nc2-c2cccs2)c1 | 33.2% (inactive) |
| CCC(=O)OC1CCC2(C)C(=CCC3C2CCC2(C)C(C(C)CCCC(C)C)CCC32)C1 (stereo not given) | -20.6% (inactive) |
| C=CCNC(=O)OCCCl | -9.6% (inactive) |

| Structure (SMILES) | growth inhibition |
| --- | --- |
| Oc1c(N=Nc2ccccc2)c2ccccc2c2ccc3ccccc3c12 | -7.6% (inactive) |
| NNCCSC1CCCCC1 | 15.3% (inactive) |
| CC(=O)c1ccc(OC(=O)Nc2ccc(Cl)cc2)cc1 | 23.9% (inactive) |
| CN(C)c1ccc(-c2nc(N)nc3c2CCCC3)cc1 | -13.3% (inactive) |
| O=C1/C(=C/c2ccc3c(c2)CCC3)Cc2cc3c(cc21)CCC3 | -23.4% (inactive) |
| CCCCCCC(=O)OCC | -4.7% (inactive) |
| Cc1ccc(C(C)C)c(O)c1NC(=S)N/N=C\c1cc(Cl)ccc1O | -13.9% (inactive) |
| O=C(O)c1cc(-c2ccccc2Cl)nc2cc3ccccc3cc12 | 4.45% (inactive) |
| CC1=NN(c2ccccc2)C(=O)/C1=C\c1ccccc1 | 24.7% (inactive) |
| CC(C)C(=O)CC(c1ccc(Cl)cc1)N1N=C(C(C)C)CC1c1ccc(Cl)cc1 (stereo not given) | 6.95% (inactive) |
| COC(=O)CN(c1c(C)cc(C)c(N)c1C)S(=O)(=O)c1ccccc1 | 4.65% (inactive) |
| COc1ccc(C(=O)C2CC(=O)NC2=O)cc1 (stereo not given) | -1.8% (inactive) |
| NS(=O)(=O)c1ccc(NC(=S)/N=C\c2c(O)[nH]c(=O)[nH]c2=O)cc1 | -18.3% (inactive) |
| COc1ccc2c(c1)C(C)(C(N)=O)CCC2 (stereo not given) | 3.7% (inactive) |
| COc1c2occc2c(Br)c2ccc(=O)oc12 | 19.4% (inactive) |
| COC(=O)C1N=CSCC1(C)O (stereo not given) | -25.9% (inactive) |
| CC(=O)OCC1OC(n2cc(CBr)nn2)C(OC(C)=O)C(OC(C)=O)C1OC(C)=O (stereo not given) | -24.1% (inactive) |
| CCOC(=O)/C(=C(/N)C1OC(COC(c2ccccc2)(c2ccccc2)c2ccccc2)C2OC(C)(C)OC12)C1CC(=O)N(C)C1=O (stereo not given) | 12.7% (inactive) |
| COc1ccc(C(O)c2ccc(C)cc2)cc1 (stereo not given) | -43% (inactive) |
| CN=S(=O)(OCCCCOS(=O)(=NC)c1ccc(C)cc1)c1ccc(C)cc1 (stereo not given) | -26.4% (inactive) |

assay: NCI Yeast Anticancer Drug Screen. Data for the cln2 rad14 strain (AID 165);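 also: 0% = growth equal to vehicle treated cultures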; conditions: S. cerevisiae cln2 rad14 strain, at 50.0 µM, hits give high values
Method in brief: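 cln2 rad14 yeast strain; compound exposure; growth inhibition read vs vehicle controls.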

| Structure (SMILES) | growth inhibition |
| --- | --- |
| CCOC(=O)CN=NNc1ccc([N+](=O)[O-])cc1 | -42.2% (inactive) |
| CC(C)(C)CC(C)(C)c1cc2c(O)c(c1)Cc1cc(C(C)(C)CC(C)(C)C)cc(c1O)Cc1cc(C(C)(C)CC(C)(C)C)cc(c1O)Cc1cc(C(C)(C)CC(C)(C)C)cc(c1O)Cc1cc(C(C)(C)CC(C)(C)C)cc(c1O)C2 | 31.4% (inactive) |
| COC(=O)c1c[nH]c(C=O)c1C | -67.8% (inactive) |
| COc1cc(C)c(N)cc1N | -14% (inactive) |
| O=C(NCC(=O)N1CCCC1C(=O)OC(=O)C1CCCN1C(=O)CNC(=O)OCc1ccccc1)OCc1ccccc1 (stereo not given) | 16.2% (inactive) |
| CC(=O)c1cccc(NC(=O)OC2CCCC(C)C2)c1 (stereo not given) | 19.4% (inactive) |
| Cc1cc(=O)[nH]c(NN2C(Cl)C(=O)C2c2cccc(Cl)c2)n1 (stereo not given) | 2.6% (inactive) |
| CN(C)/C=C(/N=C(C#N)C#N)C1OCCO1 | -27.1% (inactive) |
| O=C(Nc1cccc2c1[nH]c1c(-c3ccccc3)nccc12)c1ccccc1[N+](=O)[O-] | 23.2% (inactive) |
| CC[n+]1c(-c2ccccc2)c2cc(NCCCN)ccc2c2ccc(N)cc21 | 6.3% (inactive) |
| COc1ccc(CC[N+]2=Cc3cc(OC)c(OC)cc3CC2)cc1OC | 13.3% (inactive) |
| CC(C)CC(NC(=O)C(NC(=O)C(N)C(C)O)C(C)C)C(=O)O (stereo not drawn) (H-Thr-Val-Leu-OH; configuration not given here) | 5.95% (inactive) |
| CN1CCOC(=O)C(C#N)=C1c1ccccc1 | -17% (inactive) |
| CCN(CC)CCn1c2ccccc2c(=O)c2c(O)ccc(O)c21 | 4.45% (inactive) |
| NC(Cc1ccccc1)C(=O)Nc1ccccc1 (stereo not given) | 13.3% (inactive) |
| C[N+](C)(C)C1=CC=CC=C1.Br[Br-]Br | 4.7% (inactive) |
| O=c1c2cc([N+](=O)[O-])ccc2[nH]n1Cc1ccccn1 | 9.45% (inactive) |
| Clc1cc(Cl)cc(Nc2nc3ccccc3nc2-c2cccs2)c1 | 3.35% (inactive) |
| CCC(=O)OC1CCC2(C)C(=CCC3C2CCC2(C)C(C(C)CCCC(C)C)CCC32)C1 (stereo not given) | 4.45% (inactive) |
| C=CCNC(=O)OCCCl | 5.95% (inactive) |

| Structure (SMILES) | growth inhibition |
| --- | --- |
| Oc1c(N=Nc2ccccc2)c2ccccc2c2ccc3ccccc3c12 | -15.9% (inactive) |
| NNCCSC1CCCCC1 | -63.1% (inactive) |
| CC(=O)c1ccc(OC(=O)Nc2ccc(Cl)cc2)cc1 | -2.3% (inactive) |
| CN(C)c1ccc(-c2nc(N)nc3c2CCCC3)cc1 | 22.4% (inactive) |
| O=C1/C(=C/c2ccc3c(c2)CCC3)Cc2cc3c(cc21)CCC3 | 21.4% (inactive) |
| CCCCCCC(=O)OCC | 0.9% (inactive) |
| Cc1ccc(C(C)C)c(O)c1NC(=S)N/N=C\c1cc(Cl)ccc1O | 7.6% (inactive) |
| O=C(O)c1cc(-c2ccccc2Cl)nc2cc3ccccc3cc12 | 14.1% (inactive) |
| CC1=NN(c2ccccc2)C(=O)/C1=C\c1ccccc1 | 10.1% (inactive) |
| CC(C)C(=O)CC(c1ccc(Cl)cc1)N1N=C(C(C)C)CC1c1ccc(Cl)cc1 (stereo not given) | -27.4% (inactive) |
| COC(=O)CN(c1c(C)cc(C)c(N)c1C)S(=O)(=O)c1ccccc1 | 5.4% (inactive) |
| COc1ccc(C(=O)C2CC(=O)NC2=O)cc1 (stereo not given) | -38.5% (inactive) |
| NS(=O)(=O)c1ccc(NC(=S)/N=C\c2c(O)[nH]c(=O)[nH]c2=O)cc1 | 15.7% (inactive) |
| COc1ccc2c(c1)C(C)(C(N)=O)CCC2 (stereo not given) | 5.5% (inactive) |
| COc1c2occc2c(Br)c2ccc(=O)oc12 | 7.45% (inactive) |
| COC(=O)C1N=CSCC1(C)O (stereo not given) | 12.5% (inactive) |
| CC(=O)OCC1OC(n2cc(CBr)nn2)C(OC(C)=O)C(OC(C)=O)C1OC(C)=O (stereo not given) | -13.6% (inactive) |
| CCOC(=O)/C(=C(/N)C1OC(COC(c2ccccc2)(c2ccccc2)c2ccccc2)C2OC(C)(C)OC12)C1CC(=O)N(C)C1=O (stereo not given) | -27.8% (inactive) |
| COc1ccc(C(O)c2ccc(C)cc2)cc1 (stereo not given) | -27.6% (inactive) |
| CN=S(=O)(OCCCCOS(=O)(=NC)c1ccc(C)cc1)c1ccc(C)cc1 (stereo not given) | -22.8% (inactive) |
